Results: PubChem BioAssay
Active and inactive are the calls of the source. Unless noted, no rule for the calls is given here.

What was measured:
[1] = system: XIP peptide (Xip251-270) binding; assay: small-molecule binders of XIP peptide, primary screen, biochemical, small-molecule microarray, fluorescence 635/667 nm, 0.1 µg/mL protein (AID 1182); settings: fluorescent protein binding, 635 nm, higher = more signal, called active from +8 up or from −8 down
XIP peptide (Xip251-270) = assay: small-molecule binders of XIP peptide, primary screen, biochemical, small-molecule microarray, fluorescence 635/667 nm, 0.5 µg/mL protein (AID 1183); settings: small-molecule microarray binding, fluorescence 635 nm; higher = more signal
[2] = Plasmodium falciparum growth inhibition, primary screen, strain 3D7, DAPI fluorescence, 100 nL (AID 1184);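 also: parasites grown inside human red blood cells in medium with human serum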; settings: P. falciparum 3D7 growth, 3 d, higher = more signal
[3] = target: Homeobox protein Hox-A13 (Mus musculus) (UniProt Q62424); assay: inhibitors of HoxA13-DNA binding, primary screen, biochemical, fluorescence polarization, labeled oligonucleotide (AID 1185); settings: 15 min, higher = more signal, called active from +8 up or from −8 down
[4] = inhibitors of hydroxyurea-induced Chk1 phosphorylation, primary screen, imaging, HeLa, phospho-Chk1 antibody, percent positive cells (AID 1186); settings: hydroxyurea-induced phospho-Chk1 immunofluorescence imaging, higher = more signal
[5] = inhibitors of hydroxyurea-induced Chk1 phosphorylation, primary screen, imaging, HeLa, phospho-Chk1 nuclear intensity (AID 1187); settings: hydroxyurea-induced phospho-Chk1 immunofluorescence imaging, higher = more signal

Sequence of Homeobox protein Hox-A13 (Mus musculus) (Q62424 whole entry, looked up): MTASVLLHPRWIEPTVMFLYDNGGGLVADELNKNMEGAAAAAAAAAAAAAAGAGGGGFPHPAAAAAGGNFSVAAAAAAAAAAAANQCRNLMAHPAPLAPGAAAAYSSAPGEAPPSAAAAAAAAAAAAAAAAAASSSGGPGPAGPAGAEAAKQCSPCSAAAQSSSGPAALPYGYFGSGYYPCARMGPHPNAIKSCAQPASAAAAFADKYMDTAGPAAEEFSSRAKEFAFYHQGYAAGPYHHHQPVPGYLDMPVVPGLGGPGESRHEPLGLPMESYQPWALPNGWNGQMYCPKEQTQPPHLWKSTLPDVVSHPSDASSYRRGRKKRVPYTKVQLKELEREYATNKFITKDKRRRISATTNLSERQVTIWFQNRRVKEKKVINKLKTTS

Structure (SMILES) | composite z-score [1] | composite z-score (XIP peptide (Xip251-270)) | z-score [2] | z-score [3] | z-score [4] | z-score [5]
O=C1O[C@H](c2ccccc2)[C@H](c2ccccc2)N2[C@H]1[C@@H](C(=O)N1CCCCCCC1)[C@]1(C(=O)Nc3ccc(C#CC4(O)CCCCCC4)cc31)[C@H]2c1ccc(O)cc1 | 1.81 (inactive) | 0.466 | -0.372 | 1.68 (inactive) | -0.216 (inactive) | -1.07 (inactive)
COc1ccc(CCNC(=O)[C@@]2(Cc3ccccc3I)c3ccccc3C(=O)N(Cc3ccccc3Cl)[C@H]2c2ccc(CO)cc2)cc1 | 0.71 (inactive) | 0.765 | -1.23 | -3.36 (inactive) | 0.207 (inactive) | -0.304 (inactive)
CC(C)(C)OC(=O)CC[C@]1(C(=O)N2CCCCC2)COC(c2ccc(OCCCO)cc2)=N1 | 0.252 (inactive) | 0.643 | -1.4 | -4.56 (inactive) | -0.334 (inactive) | 0.131 (inactive)
COc1ccc(C(O)C2C=CC3C(=O)N(c4ccccc4)C(=O)C3N2Nc2ccc(C(C)C)cc2)c2ccccc12 (stereo not given) | 0.886 (inactive) | 0.802 | -0.247 | -0.93 (inactive) | 0.417 (inactive) | 0.0807 (inactive)
COc1ccc([Si](C)(C)[C@@H]2[C@@H](CC(=O)N3Cc4ccccc4C[C@H]3CO)O[C@]3(C(=O)N(Cc4ccc(N5CCC5=O)cc4)c4ccccc43)[C@H]2C)cc1 | 1.08 (inactive) | 0.682 | -2.64 | -0.855 (inactive) | -0.169 (inactive) | 0.14 (inactive)
CO[C@H]1O[C@H](CO)[C@@H](OC(=O)c2ccc(Br)cc2)[C@@H]2OC(=O)[C@H](Cc3ccccc3)C/C=C/C[C@@H](Cc3ccccc3)C(=O)O[C@@H]12 | -0.161 (inactive) | 0.629 | -0.949 | -5.27 (inactive) | -0.708 (inactive) | -1.06 (inactive)
C=CCNC(=O)[C@H]1[C@@H]2C(=O)O[C@@H](c3ccccc3)[C@@H](c3ccccc3)N2[C@@H](c2ccc(OCCO)cc2)[C@]12C(=O)N(C(=O)OCCOC)c1ccc(C#Cc3ccc(OC)cc3)cc12 | 0.0294 (inactive) | 0.719 | -2.38 | 4.25 (inactive) | -0.499 (inactive) | -0.744 (inactive)
CC(C)CNC(=O)[C@@H]1c2ccccc2C(=O)N(C2CCCCC2)[C@H]1c1ccc(CO)cc1 | 0.737 (inactive) | 0.652 | -0.68 | -2.05 (inactive) | -0.411 (inactive) | -0.339 (inactive)
COCCOC(=O)N1C(=O)[C@@]2(c3cc(C#CCCO)ccc31)[C@H](C(=O)N1CCCCCCC1)[C@H]1C(=O)O[C@H](c3ccccc3)[C@H](c3ccccc3)N1[C@@H]2c1ccccc1OCCO | 0.867 (inactive) | 0.6 | -2.18 | 3.5 (inactive) | 0.204 (inactive) | 0.606 (inactive)
CN1C(=O)C2C=CC(C(O)c3ccc(F)cc3)N(NC(=O)OC(C)(C)C)C2C1=O (stereo not given) | -0.0758 (inactive) | 0.258 | -0.383 | -2.11 (inactive) | 0.058 (inactive) | -0.173 (inactive)
C=C[C@@H](C)[C@H](O)c1ccc(OCCO)cc1 | 0.313 (inactive) | 0.0813 | 0.99 | -0.166 (inactive) | 0.485 (inactive) | 0.739 (inactive)
Cc1ccc(S[C@]2(C(=O)NC(C)C)CC(=O)N(Cc3ccccc3Cl)[C@@H]2c2ccc(CO)cc2)cc1 | 0.73 (inactive) | -0.11 | -1.49 | -3.73 (inactive) | -0.0383 (inactive) | -0.0912 (inactive)
C=CCN1C(=O)[C@]2(O[C@H](CCO)[C@@H]([Si](C)(C)c3ccc(OC)cc3)[C@@H]2C)c2cc(N3C(=O)COc4ccccc43)ccc21 | 0.879 (inactive) | 0.677 | -2.85 | -3.34 (inactive) | -1.42 (inactive) | -1.34 (inactive)
COc1ccc([Si](C)(C)[C@H]2[C@H](CCO)O[C@@]3(C(=O)N(Cc4ccc(N5C(=O)c6ccccc6Oc6ccccc65)cc4)c4ccccc43)[C@@H]2C)cc1 | -0.136 (inactive) | 0.0004 | -1.67 | -1.05 (inactive) | -0.557 (inactive) | -0.583 (inactive)
CCCCC(=C=CC[C@H](O)c1ccc(OCCO)cc1)C[C@H](O)COCc1ccccc1 | 0.9 (inactive) | 0.1 | -1.44 | -4.21 (inactive) | -0.122 (inactive) | -0.0784 (inactive)
CC(C)C[C@@H]1NC(=O)[C@@]23C(=O)N[C@@H](Cc4ccccc4)C2[C@H](C)[C@@]2(C)O[C@H]2C3/C=C/C/C=C\CNC(=O)[C@@H](C)NC1=O (stereo not given in full) | 0.772 (inactive) | 0.649 | -1.65 | -4.91 (inactive) | -0.674 (inactive) | -0.734 (inactive)
CC(=O)N1CC(C(O)C2C=CC3C(=O)NC(=O)C3N2Nc2ccc(Cl)cc2Cl)c2ccccc21 (stereo not given) | 0.111 (inactive) | 0.0205 | -0.252 | -4.92 (inactive) | 0.358 (inactive) | 0.492 (inactive)
COC(=O)[C@@]1(Cc2ccccc2)[C@H]2c3cc(C(=O)N(C)C)n(CCn4cc([N+](=O)[O-])nc4C)c3C[C@H]2CN1C(=O)c1ccccc1 | 0.731 (inactive) | 0.83 | 0.391 | -1.73 (inactive) | -0.3 (inactive) | -0.424 (inactive)

Structure (SMILES) | composite z-score [1] | composite z-score (XIP peptide (Xip251-270)) | z-score [2] | z-score [3] | z-score [4] | z-score [5]
COCCOC(=O)N1C(=O)[C@@]2(c3cc(C#CC4=CCCCC4)ccc31)[C@H](c1ccc(O)cc1)N1[C@H](c3ccccc3)[C@H](c3ccccc3)OC(=O)[C@H]1[C@@H]2C(=O)NC[C@H](O)c1ccccc1 | 0.816 (inactive) | 0.75 | -1.69 | 1.07 (inactive) | -0.0889 (inactive) | 0.129 (inactive)
CCCCCCCCCCC(O)C1C=CC2C(=O)N(C)C(=O)C2N1Nc1cc(OC)c(OC)c(OC)c1 (stereo not given) | 0.275 (inactive) | -0.924 | -0.326 | -3.83 (inactive) | 0.569 (inactive) | -0.418 (inactive)
COC(=O)[C@@]1(Cc2ccc(OC)cc2)[C@H]2c3cc(C(=O)N4CCCC4)n(Cc4cc(C)n(C)n4)c3C[C@H]2CN1C(=O)c1ccccc1 | 1.26 (inactive) | 0.528 | -1.44 | -4.85 (inactive) | -0.6 (inactive) | -0.279 (inactive)
Cc1ccc(C(C)CC(O)C2C=CC3C(=O)N(c4ccccc4)C(=O)C3N2Nc2ccc(C#N)cc2)o1 (stereo not given) | 0.662 (inactive) | 0.322 | 0.25 | -3.75 (inactive) | 0.124 (inactive) | 0.222 (inactive)
COc1cc(NN2C(C(O)c3ccc(I)cc3)C=CC3C(=O)N(c4ccccc4)C(=O)C32)cc(OC)c1OC (stereo not given) | 0.204 (inactive) | 0.816 | -0.908 | -4.54 (inactive) | 0.505 (inactive) | 0.241 (inactive)
COCCOC(=O)N1C(=O)[C@@]2(c3ccccc31)[C@H](c1ccc(OCCO)cc1)N1[C@H](c3ccccc3)[C@H](c3ccccc3)OC(=O)[C@H]1[C@@H]2C(=O)N1CCCCCCC1 | 8.16 (active) | 1.04 | -2.08 | -15.8 (active) | -0.17 (inactive) | 0.128 (inactive)
COC(=O)C(CC#Cc1ccc2c(c1)[C@]1(C(=O)N2)[C@H](c2ccc(O)cc2)N2[C@H](c3ccccc3)[C@H](c3ccccc3)OC(=O)[C@H]2[C@@H]1C(=O)N1CCCCCCC1)C(=O)OC | 0.225 (inactive) | 0.59 | -1.92 | 2.08 (inactive) | -0.0422 (inactive) | 0.413 (inactive)
C=C(C(=O)CC[C@H](OC(=O)c1ccccc1-c1ccccc1C(=O)O)c1ccccc1OCCO)C(C)C | -0.0286 (inactive) | 0.7 | -2.47 | -5.13 (inactive) | -0.126 (inactive) | -0.0147 (inactive)
CCCNC(=O)[C@@]1(Sc2ccc(C)cc2)CC(=O)N(C(C)C)[C@@H]1c1ccc(CO)cc1I | 1.51 (inactive) | -0.964 | -0.221 | -3.48 (inactive) | 0.366 (inactive) | 0.197 (inactive)
CCOC(=O)C1=CCC(c2ccccc2)N(S(=O)(=O)c2ccc([N+](=O)[O-])cc2)C1 (stereo not given) | 0.0444 (inactive) | -0.165 | -0.198 | -1.91 (inactive) | 0.268 (inactive) | -0.0449 (inactive)
Cc1ccc(N2C(=O)c3ccccc3[C@](C)(C(=O)NCc3ccccc3)[C@@H]2c2ccc(CO)cc2)nc1 | -0.353 (inactive) | -0.33 | -1.34 | -0.408 (inactive) | -0.0668 (inactive) | 0.0633 (inactive)
O=C1N(CCS(=O)(=O)c2ccccc2)Cc2ccccc2[C@@H]2OC(c3ccc(OCCCO)cc3)=N[C@]12CCS(=O)(=O)c1ccccc1 | 1.25 (inactive) | 0.86 | -2.1 | 0.71 (inactive) | 0.367 (inactive) | 0.793 (inactive)
COCCOC(=O)N1C(=O)[C@@]2(c3cc(C#CCC(C(=O)OC)C(=O)OC)ccc31)[C@H](c1ccc(O)cc1)N1[C@H](c3ccccc3)[C@H](c3ccccc3)OC(=O)[C@H]1[C@@H]2C(=O)NC[C@H](O)c1ccccc1 | 0.398 (inactive) | 0.465 | -0.474 | -2.44 (inactive) | 0.101 (inactive) | 0.524 (inactive)
C=CCNC(=O)[C@@H]1[C@H]2C(=O)O[C@H](c3ccccc3)[C@H](c3ccccc3)N2[C@H](c2ccc(OCCO)cc2)[C@@]12C(=O)N(C(=O)OCCOC)c1ccc(C#CCCO)cc12 | 0.649 (inactive) | 0.69 | -1.56 | -1.19 (inactive) | -0.604 (inactive) | -0.826 (inactive)
C=CC1c2cc(O)c(OC)cc2CCN1Cc1ccc([N+](=O)[O-])o1 (stereo not given) | 0.835 (inactive) | 0.905 | -0.83 | -4.18 (inactive) | -0.131 (inactive) | 0.406 (inactive)
COc1ccc([Si](C)(C)[C@H]2[C@H](CC(=O)N3Cc4ccccc4C[C@H]3CO)O[C@@]3(C(=O)N(Cc4ccc(N5C(=O)c6cccc7cccc5c67)cc4)c4ccccc43)[C@@H]2C)cc1 | 1.23 (inactive) | 0.738 | -1.79 | -2.7 (inactive) | -1.02 (inactive) | -0.113 (inactive)
NC(=O)N1C(=O)C2C(C1=O)C1C=C(CCCO)C2C(C2CC2)N1Cc1cccc(OC(F)(F)F)c1 (stereo not given) | 0.198 (inactive) | -0.341 | 1.17 | -8.76 (active) | 0.791 (inactive) | 0.384 (inactive)
